# In paper PMC11062922 (Nature Chemical Biology, 2023):
# Read-outs that look alike come from different tables or passages of the source.
# Legend:
# PRKD2 = details: read-out: apparent Kd, n = 1
# PRKD3 = details: read-out: apparent Kd, n = 1
substance,measurement,setting,value
Lestaurtinib,potency estimated from few doses,"PRKD2; compound concentrations:100 nM and 1000 nM (sheet 'Lestaurtinib' of Supplementary Table 1),run:Lestaurtinib_02741_R1,Plate:MR023",38.5 nM
same,potency estimated from few doses,"PRKD2; compound concentrations:100 nM and 1000 nM (sheet 'Lestaurtinib' of Supplementary Table 1),run:Lestaurtinib_02748_R1,Plate:MR024",45.6 nM
same,potency estimated from few doses,"PRKD2; compound concentrations:100 nM and 1000 nM (sheet 'Lestaurtinib' of Supplementary Table 1),run:Lestaurtinib_02748_R2,Plate:MR024",48.1 nM
same,potency estimated from few doses,"PRKD2; compound concentrations:100 nM and 1000 nM (sheet 'Lestaurtinib' of Supplementary Table 1),run:Lestaurtinib_02748_R3,Plate:MR024",45.9 nM
same,potency estimated from few doses,"PRKD2; compound concentrations:100 nM and 1000 nM (sheet 'Lestaurtinib' of Supplementary Table 1),run:Lestaurtinib_02752_R1,Plate:MR025",59.6 nM
same,potency estimated from few doses,"PRKD2; compound concentrations:100 nM and 1000 nM (sheet 'Lestaurtinib' of Supplementary Table 1),run:Lestaurtinib_02752_R2,Plate:MR025",58 nM
same,potency estimated from few doses,"PRKD2; compound concentrations:100 nM and 1000 nM (sheet 'Lestaurtinib' of Supplementary Table 1),run:Lestaurtinib_02752_R3,Plate:MR025",35.6 nM
same,potency estimated from few doses,"PRKD2; compound concentrations:100 nM and 1000 nM (sheet 'Lestaurtinib' of Supplementary Table 1),run:Lestaurtinib_02765_R1,Plate:MR026",39.1 nM
same,potency estimated from few doses,"PRKD2; compound concentrations:100 nM and 1000 nM (sheet 'Lestaurtinib' of Supplementary Table 1),run:Lestaurtinib_02765_R2,Plate:MR026",69.2 nM
same,potency estimated from few doses,"PRKD2; compound concentrations:100 nM and 1000 nM (sheet 'Lestaurtinib' of Supplementary Table 1),run:Lestaurtinib_02765_R3,Plate:MR026",67.9 nM
same,potency estimated from few doses,"PRKD2; compound concentrations:100 nM and 1000 nM (sheet 'Lestaurtinib' of Supplementary Table 1),run:Lestaurtinib_02766_R1,Plate:MR027",45.5 nM
same,potency estimated from few doses,"PRKD2; compound concentrations:100 nM and 1000 nM (sheet 'Lestaurtinib' of Supplementary Table 1),run:Lestaurtinib_02766_R2,Plate:MR027",40.9 nM
same,potency estimated from few doses,"PRKD2; compound concentrations:100 nM and 1000 nM (sheet 'Lestaurtinib' of Supplementary Table 1),run:Lestaurtinib_02768_R2,Plate:MR028",44 nM
same,potency estimated from few doses,"PRKD2; compound concentrations:100 nM and 1000 nM (sheet 'Lestaurtinib' of Supplementary Table 1),run:Lestaurtinib_02768_R3,Plate:MR028",41.6 nM
same,potency estimated from few doses,"PRKD2; compound concentrations:100 nM and 1000 nM (sheet 'Lestaurtinib' of Supplementary Table 1),run:Lestaurtinib_02795_R1,Plate:MR022",45 nM
same,potency estimated from few doses,"PRKD2; compound concentrations:100 nM and 1000 nM (sheet 'Lestaurtinib' of Supplementary Table 1),run:Lestaurtinib_02795_R2,Plate:MR022",37.3 nM
same,potency estimated from few doses,"PRKD2; compound concentrations:100 nM and 1000 nM (sheet 'Lestaurtinib' of Supplementary Table 1),run:Lestaurtinib_02802_R2,Plate:MR029",43.6 nM
same,potency estimated from few doses,"PRKD2; compound concentrations:100 nM and 1000 nM (sheet 'Lestaurtinib' of Supplementary Table 1),run:Lestaurtinib_02802_R3,Plate:MR029",32.9 nM
same,potency estimated from few doses,"PRKD2; compound concentrations:100 nM and 1000 nM (sheet 'Lestaurtinib' of Supplementary Table 1),run:Lestaurtinib_02896_R1,Plate:MR030",43 nM
same,potency estimated from few doses,"PRKD2; compound concentrations:100 nM and 1000 nM (sheet 'Lestaurtinib' of Supplementary Table 1),run:Lestaurtinib_02896_R2,Plate:MR030",50.1 nM
same,potency estimated from few doses,"PRKD2; compound concentrations:100 nM and 1000 nM (sheet 'Lestaurtinib' of Supplementary Table 1),run:Lestaurtinib_02896_R3,Plate:MR030",40.6 nM
same,potency estimated from few doses,"PRKD2; compound concentrations:100 nM and 1000 nM (sheet 'Lestaurtinib' of Supplementary Table 1),run:Lestaurtinib_03172_R1,Plate:MR031",29.7 nM
same,potency estimated from few doses,"PRKD2; compound concentrations:100 nM and 1000 nM (sheet 'Lestaurtinib' of Supplementary Table 1),run:Lestaurtinib_03172_R2,Plate:MR031",36 nM
same,potency estimated from few doses,"PRKD2; compound concentrations:100 nM and 1000 nM (sheet 'Lestaurtinib' of Supplementary Table 1),run:Lestaurtinib_03172_R3,Plate:MR031",44.1 nM
same,potency estimated from few doses,"PRKD2; compound concentrations:100 nM and 1000 nM (sheet 'Lestaurtinib' of Supplementary Table 1),run:Lestaurtinib_03252_R1,Plate:MR032",27.4 nM
same,potency estimated from few doses,"PRKD2; compound concentrations:100 nM and 1000 nM (sheet 'Lestaurtinib' of Supplementary Table 1),run:Lestaurtinib_03252_R2,Plate:MR032",32.1 nM
same,potency estimated from few doses,"PRKD2; compound concentrations:100 nM and 1000 nM (sheet 'Lestaurtinib' of Supplementary Table 1),run:Lestaurtinib_03260_R1,Plate:MR033",52.3 nM
same,potency estimated from few doses,"PRKD3; compound concentrations:100 nM and 1000 nM (sheet 'Lestaurtinib' of Supplementary Table 1),run:Lestaurtinib_02339_R1,Plate:MR001",98.8 nM
same,potency estimated from few doses,"PRKD3; compound concentrations:100 nM and 1000 nM (sheet 'Lestaurtinib' of Supplementary Table 1),run:Lestaurtinib_02339_R2,Plate:MR001",98.8 nM
same,potency estimated from few doses,"PRKD3; compound concentrations:100 nM and 1000 nM (sheet 'Lestaurtinib' of Supplementary Table 1),run:Lestaurtinib_02364_R1,Plate:MR002",97.6 nM
same,potency estimated from few doses,"PRKD3; compound concentrations:100 nM and 1000 nM (sheet 'Lestaurtinib' of Supplementary Table 1),run:Lestaurtinib_02364_R3,Plate:MR002",93.5 nM
same,potency estimated from few doses,"PRKD3; compound concentrations:100 nM and 1000 nM (sheet 'Lestaurtinib' of Supplementary Table 1),run:Lestaurtinib_02367_R1,Plate:MR003",45.3 nM
same,potency estimated from few doses,"PRKD3; compound concentrations:100 nM and 1000 nM (sheet 'Lestaurtinib' of Supplementary Table 1),run:Lestaurtinib_02367_R2,Plate:MR003",62.3 nM
same,potency estimated from few doses,"PRKD3; compound concentrations:100 nM and 1000 nM (sheet 'Lestaurtinib' of Supplementary Table 1),run:Lestaurtinib_02367_R3,Plate:MR003",63.6 nM
same,potency estimated from few doses,"PRKD3; compound concentrations:100 nM and 1000 nM (sheet 'Lestaurtinib' of Supplementary Table 1),run:Lestaurtinib_02381_R2,Plate:MR004",59.1 nM
same,potency estimated from few doses,"PRKD3; compound concentrations:100 nM and 1000 nM (sheet 'Lestaurtinib' of Supplementary Table 1),run:Lestaurtinib_02407_R1,Plate:MR005",98 nM
same,potency estimated from few doses,"PRKD3; compound concentrations:100 nM and 1000 nM (sheet 'Lestaurtinib' of Supplementary Table 1),run:Lestaurtinib_02407_R2,Plate:MR005",51.7 nM
same,potency estimated from few doses,"PRKD3; compound concentrations:100 nM and 1000 nM (sheet 'Lestaurtinib' of Supplementary Table 1),run:Lestaurtinib_02422_R1,Plate:MR006",76.7 nM
same,potency estimated from few doses,"PRKD3; compound concentrations:100 nM and 1000 nM (sheet 'Lestaurtinib' of Supplementary Table 1),run:Lestaurtinib_02422_R2,Plate:MR006",42 nM
same,potency estimated from few doses,"PRKD3; compound concentrations:100 nM and 1000 nM (sheet 'Lestaurtinib' of Supplementary Table 1),run:Lestaurtinib_02422_R3,Plate:MR006",81.8 nM
same,potency estimated from few doses,"PRKD3; compound concentrations:100 nM and 1000 nM (sheet 'Lestaurtinib' of Supplementary Table 1),run:Lestaurtinib_02437_R1,Plate:MR007",84 nM
same,potency estimated from few doses,"PRKD3; compound concentrations:100 nM and 1000 nM (sheet 'Lestaurtinib' of Supplementary Table 1),run:Lestaurtinib_02437_R3,Plate:MR007",5.38 nM
